Inconclusive results are not listed. Activity calls are given as the source filed them.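 Rule for the calls, unless noted: active = compounds whose cell count with miR-34 switched on is under 0.7 times the count with it off; inactive = the rest.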
Key:
[1] = growth inhibition of DIPG glioma cells, dose response, cell-based, SU-DIPG-XIII, MIPE4.0, CellTiter-Glo, qHTS (AID 1347061; cut-off not given, nearly all actives have AC50 up to about 37 µM;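 note: cells exposed to compound for 48 hours before readout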); details: SU-DIPG-XIII viability, CellTiter-Glo ATP luminescence
[2] = growth inhibition of DIPG glioma cells, dose response, cell-based, JHH-DIPG-1, MIPE4.0, CellTiter-Glo, qHTS (AID 1347062; cut-off not given, nearly all actives have AC50 up to about 27 µM); details: JHH-DIPG-1 viability, CellTiter-Glo ATP luminescence
[3] = growth inhibition of DIPG glioma cells, dose response, cell-based, SU-DIPG-IV, MIPE4.0, CellTiter-Glo, qHTS (AID 1347063; cut-off not given, nearly all actives have AC50 up to about 30 µM;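 note: compound exposure lasted 48 hours before the viability readout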); details: SU-DIPG-IV viability, CellTiter-Glo ATP luminescence
[4] = SU-DIPG-VI glioma cell viability, MIPE4.0 library, CellTiter-Glo luminescence, qHTS (AID 1347066; cut-off not given, nearly all actives have AC50 up to about 30 µM;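 note: cells exposed to compound for 48 hours before readout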); details: CellTiter-Glo ATP luminescence
[5] = inhibitors of Cryptococcus chitosan production, flow cytometry, Cibacron Brilliant Red staining (AID 1347148; call rule not given here;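 note: compound exposure lasted three days at 37 degrees C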); details: Cryptococcus neoformans chitosan, stronger effect = lower value; at 10 µM unless noted
[6] = sensitizers of A549 cells to miR-34 induction, primary screen, imaging, A549 dox-inducible miR-34, nuclei and caspase counts (AID 1347080); details: A549 miR-34 inducible, Hoechst nuclei count, 48 h
[7] = SU-DIPG-XXV glioma cell viability, MIPE5.0 library, qHTS (AID 1347068; cut-off not given, nearly all actives have IC50 up to about 30 µM)
[8] = survival rescue of mitochondrial mutant cells in low glucose, primary screen, MELAS cybrids, Rieske KO mouse fibroblasts, CellTiter-Glo (AID 1508586;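 active = mean z-score across replicates of 1.96 or higher in either the MELAS or the Rieske mutant cell line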;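 note: z relative to plate mean and SD of compound and empty wells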)
[9] = growth inhibition of DIPG glioma cells, dose response, cell-based, SU-DIPG-XIII, MIPE5.0, CellTiter-Glo, qHTS (AID 1347064; cut-off not given, nearly all actives have AC50 up to about 23 µM); details: SU-DIPG-XIII viability, CellTiter-Glo ATP luminescence
[10] = viability loss in pontine glioma line – cell-based, SU-DIPG-XXV, MIPE5.0, CellTiter-Glo, qHTS, dose response (AID 1347065; cut-off not given, nearly all actives have AC50 up to about 26 µM;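 note: cells exposed to compound for 48 hours before ATP readout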); details: CellTiter-Glo ATP luminescence
[11] = JHH-DIPG-1 glioma cell viability, MIPE5.0 library, CellTiter-Glo luminescence, qHTS (AID 1347067; cut-off not given, nearly all actives have AC50 up to about 26 µM;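 note: cells exposed to compound for 48 hours before readout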); details: JHH-DIPG-1 glioma viability, CellTiter-Glo ATP luminescence
[12] = liver-stage malaria parasite growth inhibition, primary screen, cell-based, HepG2, luciferase luminescence, HepG2 viability (AID 624349; in the data active = parasite load remaining mostly below about 12%, no sharp cut-off; inactive = mostly above about 10%;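 note: 100% = mean of DMSO negative control wells on the same plate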); details: P. berghei liver stage in HepG2, luciferase luminescence, concentration not given here; parasite load remaining: stronger effect = lower value; viability: measured here: HepG2 viability without parasites
[13] = stronger effect = lower value, cell number ratio, induced over uninduced
[14] = measured here: relative caspase fold change +Dox/-Dox
[15] = measured here: total cells with miR-34 induction, stronger effect = lower value
[16] = measured here: total cells without miR-34 induction
[17] = MELAS cybrid survival, CellTiter-Glo 48 h, stronger effect = higher value
[18] = Rieske KO mouse fibroblast survival, CellTiter-Glo 72 h

CC1=C(CC/C(C)=C/CCC2=CCC(C3=CC(=O)OC3O)OC2O)C(C)(C)CCC1 (stereo not given)
outcome [1]: inactive
outcome [2]: inactive
outcome [3]: inactive
outcome [4]: inactive
fold fluorescence [5]: 4.39 [at 120 µM] (inactive)

CC(=O)OCC1=C(C(=O)O)N2C(=O)[C@@H](N)[C@@H]2SC1
outcome [1]: inactive
outcome [4]: inactive

CNC(=O)N1N=C(c2ccc(N)cc2)c2cc3c(cc2CC1C)OCO3 (stereo not given)
outcome [2]: inactive
outcome [4]: inactive

c1cc(N2CCNCC2)c2cnccc2c1
fold change [6, 13]: 0.965 (inactive)
fold change [6, 14]: 0.639
cell count [6, 15]: 5540
cell count [6, 16]: 5740

CCCCC/C=C\C/C=C\C/C=C\C/C=C\CCCC(=O)NCCF
fold change [6, 13]: 1 (inactive)
fold change [6, 14]: 1.18
cell count [6, 15]: 5320
cell count [6, 16]: 5320

Cc1sc2c(c1C)C(c1ccc(Cl)cc1)=NC(CC(=O)Nc1ccc(O)cc1)c1nnc(C)n1-2 (stereo not given)
outcome [7]: inactive
fold change [6, 13]: 0.898 (inactive)
fold change [6, 14]: 0.692
cell count [6, 15]: 4940
cell count [6, 16]: 5500
z-score [8, 17]: -0.542 (inactive)
z-score [8, 18]: -4.37

CCCC[C@@H](C)[C@@H](OC(=O)C[C@@H](CC(=O)O)C(=O)O)[C@H](C[C@@H](C)C[C@H](O)CCCC[C@@H](O)C[C@H](O)[C@H](C)N)OC(=O)C[C@H](CC(=O)O)C(=O)O
fold change ([6]; stronger effect = lower value): 0.911 (inactive)
fold change [6, 14]: 1.82
cell count [6, 15]: 5520
cell count [6, 16]: 6060

COc1ccc(/C=C/C(=O)CC(=O)/C=C/c2ccc(OC)c(OC)c2)cc1OC
fold change [6, 13]: 0.864 (inactive)
fold change [6, 14]: 0.752
cell count [6, 15]: 5430
cell count [6, 16]: 6280

CC[C@@]1(O)C(=O)OCc2c1cc1n(c2=O)-c2cc3ccccc3nc2C1
fold change ([6]; stronger effect = lower value): 1.01 (inactive)
fold change [6, 14]: 0.79
cell count [6, 15]: 1320
cell count [6, 16]: 1300

C[C@H]1[C@@H](C(=O)C[C@H]2O[C@@H]3O[C@]4(C)CC[C@H]5[C@H](C)CC[C@@H]([C@H]2C)[C@@]35OO4)O[C@@H]2O[C@]3(C)CC[C@H]4[C@H](C)CC[C@@H]1[C@@]24OO3
outcome [4]: inactive

CCNC(=O)[C@H]1O[C@@H](n2cnc3c(N)ncnc32)[C@@H](O)C1O (stereo not given in full)
fold change [6, 13]: 0.967 (inactive)
fold change [6, 14]: 0.965
cell count [6, 15]: 6150
cell count [6, 16]: 6360

C=C(C)[C@@H]1CCC(C)=C[C@H]1c1c(C)cc(O)cc1O
fold change [6, 13]: 0.943 (inactive)
fold change [6, 14]: 0.916
cell count [6, 15]: 5200
cell count [6, 16]: 5510

CCNC(=O)CC1N=C(c2ccc(Cl)cc2)c2cc(OC)ccc2-n2c(C)nnc21 (stereo not given)
AC50 [3]: 16.6 µM (active)
outcome [9]: inactive
outcome [10]: inactive
outcome [11]: inactive
outcome [7]: inactive
fold change [6, 13]: 0.886 (inactive)
fold change [6, 14]: 0.522
cell count [6, 15]: 5810
cell count [6, 16]: 6550
z-score [8, 17]: 0.755 (inactive)
z-score [8, 18]: -2.99

C[C@H](Nc1ncnc2nc[nH]c12)c1nc2ccc(F)cc2c(=O)n1-c1ccccc1
AC50 [10]: 14.8 µM (active)
outcome [7]: inactive

O=c1[nH]c2ccccc2n1C1CCN(Cc2ccc(-c3[nH]c4cc5ncnc5cc4nc3-c3ccccc3)cc2)CC1
parasite load remaining [12]: 45.5% (inactive)
viability [12]: 115%
AC50 [3]: 16.6 µM (active)
AC50 [10]: 23.5 µM (active)
AC50 [4]: 14.8 µM (active)

CN[C@@H]1CC2OC(C)([C@@H]1OC)n1c3ccccc3c3c4c(c5c6ccccc6n2c5c31)C(=O)NC4 (stereo not given in full)
fold change ([6]; stronger effect = lower value): 0.831 (inactive)
fold change [6, 14]: 0.918
cell count [6, 15]: 692
cell count [6, 16]: 832

CC(=O)N1N=C(c2ccc(N)cc2)c2cc3c(cc2C[C@H]1C)OCO3
outcome [9]: inactive
outcome [10]: inactive
outcome [11]: inactive
outcome [7]: inactive

CC1(C)C(=O)N(c2ccc(C#N)c(C(F)(F)F)c2)C(=S)N1Cc1ccc(-c2cn[nH]n2)cc1
outcome [7]: inactive

OOCCC/C=C/c1ccccc1
fold change [6, 13]: 0.959 (inactive)
fold change [6, 14]: 0.789
cell count [6, 15]: 5730
cell count [6, 16]: 5970

CCCCC/C=C\C/C=C\C/C=C\C/C=C\CCCC(=O)NCCc1c[nH]c2ccc(O)cc12
fold change [6, 13]: 1 (inactive)
fold change [6, 14]: 0.653
cell count [6, 15]: 5660
cell count [6, 16]: 5630

CC(C)(NC(=O)O[C@@H]1CN2CCC1CC2)c1csc(-c2ccc(F)cc2)n1
outcome [9]: inactive
outcome [10]: inactive
outcome [11]: inactive
outcome [7]: inactive

CCCCCC(/C=C/C=O)OO (stereo not given)
fold change [6, 13]: 0.987 (inactive)
fold change [6, 14]: 1.26
cell count [6, 15]: 5780
cell count [6, 16]: 5860

C=C1[C@@H](O)[C@@H]2O[C@@]3(CCC2O[C@@H]1[C@@H](O)C[C@H](C)C1O[C@@]2(CCCCO2)CC[C@H]1C)CC[C@H](/C=C/[C@@H](C)[C@@H]1CC(C)=C[C@@]2(O[C@H](C[C@@](C)(O)C(=O)O)CC[C@H]2O)O1)O3 (stereo not given in full)
fold change [6, 13]: 0.897 (inactive)
fold change [6, 14]: 0.814
cell count [6, 15]: 423
cell count [6, 16]: 472

Cc1c(C(=O)Nc2cccc(C(F)(F)F)c2)cc(-c2ccccc2)n1CCCN1CCOCC1
AC50 [3]: 18.7 µM (active)
outcome [9]: inactive

CCCCC/C=C\C/C=C\C/C=C\C/C=C\CCCC(=O)Nc1ccc([N+](=O)[O-])cc1
fold change [6, 13]: 1.04 (inactive)
fold change [6, 14]: 1.21
cell count [6, 15]: 5860
cell count [6, 16]: 5630

COc1ccc2cc(C(C#N)OC(=O)OCC3OC3c3ccccc3)ccc2c1 (stereo not given)
fold change [6, 13]: 0.914 (inactive)
fold change [6, 14]: 0.565
cell count [6, 15]: 5380
cell count [6, 16]: 5890

C=CCO/N=C(/C[C@H]1O[C@@H]2O[C@]3(C)CC[C@H]4[C@H](C)CC[C@@H]([C@H]1C)[C@@]24OO3)[C@H]1O[C@@H]2O[C@]3(C)CC[C@H]4[C@H](C)CC[C@@H]([C@H]1C)[C@@]24OO3
AC50 [3]: 0.209 µM (active)

CCCCCCCCCCCCCCCCSP(=O)([O-])OCC[N+](C)(C)C
fold change [6, 13]: 0.933 (inactive)
fold change [6, 14]: 0.479
cell count [6, 15]: 5080
cell count [6, 16]: 5450

CN=C(NS(=O)(=O)c1ccc(Cl)cc1)N1CC(c2ccccc2)C(c2ccc(Cl)cc2)=N1 (stereo not given)
fold change [6, 13]: 0.741 (inactive)
fold change [6, 14]: 0.564
cell count [6, 15]: 4700
cell count [6, 16]: 6340

c1cc(N2CCNCC2)c2cc[nH]c2c1
fold change [6, 13]: 0.865 (inactive)
fold change [6, 14]: 1.51
cell count [6, 15]: 4820
cell count [6, 16]: 5570

Source: PubChem BioAssay
